Screening results: PubChem, National Center for Advancing Translational Sciences (NCATS)
D2 ag-1: agonists of human D2 dopamine receptor. HEK293 T-REx D2 cells, calcium flux agonist mode. activation, % at 2 µM. 340,000 tested, 0.53% active. AID 485358;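 active = activation over 3 SD above normal in the single-dose calcium agonist read, cut at about 30% in these data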
Target sequence (P14416 whole entry, looked up): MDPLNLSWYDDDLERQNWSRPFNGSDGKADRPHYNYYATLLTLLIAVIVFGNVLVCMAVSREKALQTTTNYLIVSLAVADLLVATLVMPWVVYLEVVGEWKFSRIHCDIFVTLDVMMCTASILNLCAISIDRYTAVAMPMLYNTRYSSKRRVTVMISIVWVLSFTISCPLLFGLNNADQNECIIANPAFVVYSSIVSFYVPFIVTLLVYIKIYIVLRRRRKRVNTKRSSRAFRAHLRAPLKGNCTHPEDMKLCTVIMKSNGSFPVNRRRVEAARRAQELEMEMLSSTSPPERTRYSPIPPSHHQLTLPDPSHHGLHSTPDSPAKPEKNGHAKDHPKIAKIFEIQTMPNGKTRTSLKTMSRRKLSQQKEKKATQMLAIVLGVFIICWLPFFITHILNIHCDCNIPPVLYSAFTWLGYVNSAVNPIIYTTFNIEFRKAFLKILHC
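Agonism scored from kinetic calcium signal (1 read/sec, 180 s) following compound pin transfer, after a 10 s baseline. Cells: HEK293 Trex line expressing inducible D2 receptor coupled to calcium, dye-loaded after overnight culture at 30 C.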
D2 ag-2: human D2 receptor agonism in beta-arrestin assay. P14416. DiscoveRx PathHunter D2 beta-arrestin, luminescence, 90 min; 100% = 57 uM dopamine signal. activation, % (no concentration beside the values). 360,000 tested, 0.084% active. AID 624465; in the data active = activation above about 40%; inconclusive = between about 15% and that limit
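DiscoveRx PathHunter D2 beta-arrestin cells (2,100/well) attached overnight, then compound-stimulated 90 min at 37 C in HBSS/10 mM HEPES/0.1% Tween-20 buffer; beta-galactosidase complementation read by luminescence after 1 h at ambient temperature. Dopamine 57 uM final (EC100) as control.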
D2 PAM-1: positively modulates the human D2 dopamine receptor allosterically. P14416. HEK293 T-REx D2, calcium flux, EC20 dopamine potentiation. potentiation, % at 10 µM. 340,000 tested, 0.34% active. AID 485347;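 active = potentiation over 3 SD above the plate norm, cut at about 30% in these data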
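Primary screen. Calcium kinetics in induced HEK293 T-REx D2 cells: compound pre-addition 180 s, EC20 dopamine, 180 s more.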
D2 antag: antagonizes the human D2 dopamine receptor. P14416. HEK293 TREx D2 cells, calcium flux, dopamine EC80. inhibition, % at 10 µM. 340,000 tested, 2% active; in the data active = inhibition above about 30%; inactive = below that, where a call was filed
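Calcium flux kinetic readout in an inducible HEK293 TREx D2 line plated overnight at 30 C. After 180 s compound exposure, an EC80 dopamine challenge follows with another 180 s kinetic read to detect antagonism.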
D2 PAM-2: positive allosteric modulators of human D2 dopamine receptor. 360,000 tested, 0.23% active. DiscoveRx D2 beta-arrestin cells, luminescence, 90 min; 100% = 57 uM dopamine signal. P14416. potentiation, % (test concentration not listed); in the data active = potentiation above about 50%; inconclusive = mostly about 30% to 49%
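PathHunter D2 cells, attached overnight at 37 deg C, received compound in DMSO plus dopamine at EC20 (50 nM final) for 90 min at 37 deg C. Beta-arrestin recruitment was read as luminescence after 1 h with detection reagent at ambient temperature.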
Numbers stand for hits; n = inactive; u = inconclusive; x = not tested or not shown. Most compounds without a hit are left out; they make up all but 2.4% or so of the library.

SMILES	D2 ag-1	D2 ag-2	D2 PAM-1	D2 antag	D2 PAM-2
COc1ccc(Cn2c3nc4ccccc4nc3c3c(=O)n(Cc4ccco4)cnc32)cc1	n	x	n	40	x
COc1ccc(C2Nc3ccc(Br)cc3C(c3ccccc3)N2CC(=O)O)cc1 (stereo not given)	n	n	n	61	n
CCOc1ccccc1NC(=O)Cn1c(=O)n(-c2ccc(C)c(C)c2)c(=O)c2oc3ccccc3c21	n	x	n	x	x
O=C(/C=C\c1ccccc1)NC1CC(=O)N(c2ccccc2)C1 (stereo not given)	n	x	n	x	x
CC(=O)NC(c1cccc(F)c1)c1nc(-c2cccc(C(F)(F)F)c2)cs1 (stereo not given)	x	n	x	x	n
Cc1cc(N)nc(SCC(=O)N2C(C)CCCC2C)n1 (stereo not given)	n	n	33.9	n	n
CC1CN(CCCCN2C(=O)c3ccccc3C2=O)CC(C)O1 (stereo not given)	n	n	n	40	n
Cc1nc2sc(C(c3ccco3)N3CCN(C(c4ccccc4)c4ccccc4)CC3)c(O)n2n1 (stereo not given)	n	n	33	n	n
COc1ccc(N2CC(C(=O)Nc3nc4ccc(OC)cc4s3)CC2=O)cc1 (stereo not given)	n	n	n	n	n
COc1cccc(NC(=O)/C=C/c2ccccc2[N+](=O)[O-])c1	n	n	n	n	n
O=C(CN1CCN(c2ccccn2)CC1)NCCc1ccccc1	n	n	n	n	n
CCN(CC)CCN(C(=O)c1ccc2c(c1)CCCC2)c1nc2c(C)cccc2s1	n	n	n	60	n
CCc1sc(Nc2cccc(Cl)c2C)nc1-c1cc2cccc(OC)c2oc1=O	n	x	n	x	x
Cc1c(Cl)ccc2sc(N3CCN(C(=O)CCS(=O)(=O)c4ccc(F)cc4)CC3)nc12	n	x	n	x	x
COC(=O)c1c(CSc2cccc(C)c2)noc1C(=O)NCc1ccco1	n	n	n	n	n
Nc1cnccc1C(=O)O	n	u	n	43	u
COc1ccc(S(=O)(=O)N(CC(=O)Nc2ccc(C)cc2)c2ccc(C)cc2)cc1OC	n	x	n	x	x
Cc1c(Cl)cn2c(=O)cc(CN3CCN(c4ccc(F)cc4)CC3)nc2c1Cl	32	x	n	n	x
COc1ccc(OC)c(-n2nnnc2SCC(=O)Nc2ccccc2OC)c1	n	n	n	31	n
CCOc1ccc2nc(NC(=O)c3nc(SCc4ccccc4C)ncc3Cl)sc2c1	n	x	n	x	x
Cc1nn(-c2ccccc2)c2c1C1(C(=O)N(C(C)C)c3ccccc31)C(C#N)=C(N)O2 (stereo not given)	n	n	n	n	60.3
O=C(OCCN1C(=O)c2cccc3c(N4CCOCC4)ccc(c23)C1=O)c1ccc(Cl)cc1Cl	36	n	n	n	n
Cc1cccc[n+]1CC(=O)Nc1ccc([N+](=O)[O-])cc1	n	n	n	n	n
COC(=O)CCCCCNc1ccc(C(=O)OC)cc1N	37	n	n	n	n
O=C(CCn1c(=O)sc2ccccc21)NCc1ccco1	n	n	n	42	n
SMILES	D2 ag-1	D2 ag-2	D2 PAM-1	D2 antag	D2 PAM-2
CC(C)CCNC(=O)C1CCN(S(=O)(=O)c2cccc3nsnc23)CC1	n	x	n	x	x
COc1ccc(OC)c(CCNC(=O)Cn2ccc3cc(S(=O)(=O)N4CCCC4)ccc32)c1	n	n	n	n	n
COCCNC(=S)N(CCc1c(C)[nH]c2ccc(F)cc12)Cc1cccs1	n	n	n	30.0	n
Oc1ccc(NC(=S)Nc2ccc(O)cc2)cc1	n	n	31	n	n
Cc1ccccc1CNC(=O)CCCn1c(=O)c2cccn2c2cccnc21	n	x	n	x	x
COC(=O)c1cc2c(=O)c3ccccc3oc2nc1C	n	n	n	n	n
CCN1CCCC(NC(=O)c2cc([N+](=O)[O-])ccc2OC)C1 (stereo not given)	n	n	n	39	n
COc1ccc(Nc2nc(C(=O)N3CCc4ccccc4C3)cs2)cc1	n	n	n	81.5	n
CC(=O)Nc1ccc(NC(=O)CN2CCN(c3cccc(C(F)(F)F)c3)CC2)cc1	n	n	n	n	n
O=C(O)c1ccccc1SCc1nc2ccccn2c1Br	n	n	n	51	n
CC(C)c1ccc(N2C(=O)N(Cc3ccccc3Cl)c3ccccc3S2(=O)=O)cc1	n	x	n	x	x
